# From PubChem BioAssay
# Calls of active or inactive are those of the source.
# Tests used:
# [1] = resazurin metabolic signal in HepG2 cells – cell-based, resazurin fluorescence, 24 h, PK04 Diversity Set, profiling panel (AID 1172); settings: HepG2 viability, higher = more signal
# [2] = budding yeast growth changes without added modifier – OD600, strain BY4716, 24 h, basal condition, primary screen (AID 1173); settings: S. cerevisiae BY4716 growth, OD600, 24 h; higher = more signal, called active from +8 up or from −8 down
# [3] = viability profiling in MM1S myeloma cells – cell-based, resazurin fluorescence, basal, 24 h, PK04 Diversity Set, profiling panel (AID 1174); settings: higher = more signal, called active from +8 up or from −8 down;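 also: MM1S multiple myeloma cell line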
# [4] = target: Dihydroorotate dehydrogenase (quinone), mitochondrial (Plasmodium falciparum (isolate 3D7)) (UniProt Q08210); test: inhibition of P. falciparum DHODH – biochemical, C-terminal His tag, absorbance 600 nm, primary screen (AID 1175); settings: PfDHODH enzyme, DCIP absorbance 600 nm; higher = more signal, called active from +8 up or from −8 down;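 also: recombinant parasite enzyme with a five histidine tag at its C terminus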
# [5] = growth modulation of vineyard yeast isolate – strain RM11-1a, OD600, basal, 24 h, primary screen (AID 1177);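 also: cultures grown under basal conditions with no added stressor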; settings: S. cerevisiae RM11-1a growth, OD600, 24 h; higher = more signal, called active from +8 up or from −8 down
# [6] = growth of efflux-deficient E. coli DRC39 – strain DRC39, OD650, 24 h, E. coli filamentation inducers, primary screen (AID 1178);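 also: growth measured as culture turbidity by optical density at 650 nm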; settings: E. coli DRC39 acrAB, higher = more signal, called active from +8 up or from −8 down
# [7] = growth of efflux-deficient E. coli DRC39 – strain DRC39, OD650, 48 h, E. coli filamentation inducers, primary screen (AID 1179);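 also: screen aims at cell division blockers that make cells filament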; settings: E. coli DRC39 delta-acrAB growth, higher = more signal, called active from +8 up or from −8 down
# [8] = viability profiling in RPMI8226 myeloma cells – cell-based, resazurin fluorescence, basal, 24 h, PK04 Diversity Set, profiling panel (AID 1180); settings: higher = more signal;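 also: RPMI8826 multiple myeloma cell line at 5000 cells per well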
# [9] = target: E3 ubiquitin-protein ligase XIAP (Homo sapiens) (UniProt P98170); test: small molecules binding XIAP protein – biophysical, small-molecule microarray, fluorescence 635 nm, primary screen (AID 1181); settings: higher = more signal;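 also: score merges 667 nm emission and signal to noise over triplicate slides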
# [10] = test system: XIP peptide (Xip251-270) binding; test: XIP fragment 251-270 binding compounds – biochemical, small-molecule microarray, fluorescence 635/667 nm, 0.1 µg/mL protein, primary screen (AID 1182); settings: fluorescent protein binding, 635 nm, higher = more signal, called active from +8 up or from −8 down
# [11] = test system: XIP peptide (Xip251-270); test: compounds binding XIP fragment 251-270 – biochemical, small-molecule microarray, fluorescence 635/667 nm, 0.5 µg/mL protein, primary screen (AID 1183); settings: fluorescence 635 nm, higher = more signal
# [12] = blood-stage malaria parasite viability loss – strain 3D7, DAPI fluorescence, 100 nL, primary screen (AID 1184);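 also: parasites grown inside human red blood cells in medium with human serum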; settings: P. falciparum 3D7 growth, 3 d, higher = more signal
# [13] = target: Homeobox protein Hox-A13 (Mus musculus) (UniProt Q62424); test: disruptors of Hoxa13 oligonucleotide interaction – biochemical, fluorescence polarization, labeled oligonucleotide, primary screen (AID 1185); settings: Hoxa13:DNA binding, 15 min, higher = more signal, called active from +8 up or from −8 down
# Chain of Homeobox protein Hox-A13 (Mus musculus) (Q62424 whole entry, looked up): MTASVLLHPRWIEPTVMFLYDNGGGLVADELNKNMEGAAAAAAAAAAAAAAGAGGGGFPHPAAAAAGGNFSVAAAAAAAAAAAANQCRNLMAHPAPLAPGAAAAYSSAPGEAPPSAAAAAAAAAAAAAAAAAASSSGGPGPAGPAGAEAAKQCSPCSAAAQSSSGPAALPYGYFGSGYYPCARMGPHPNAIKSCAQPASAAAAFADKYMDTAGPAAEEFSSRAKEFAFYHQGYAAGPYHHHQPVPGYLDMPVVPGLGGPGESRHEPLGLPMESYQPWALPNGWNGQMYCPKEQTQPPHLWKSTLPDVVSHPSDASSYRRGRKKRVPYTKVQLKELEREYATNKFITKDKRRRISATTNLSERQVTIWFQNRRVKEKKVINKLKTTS
# Chain of Dihydroorotate dehydrogenase (quinone), mitochondrial (Plasmodium falciparum (isolate 3D7)) (Q08210 whole entry, looked up): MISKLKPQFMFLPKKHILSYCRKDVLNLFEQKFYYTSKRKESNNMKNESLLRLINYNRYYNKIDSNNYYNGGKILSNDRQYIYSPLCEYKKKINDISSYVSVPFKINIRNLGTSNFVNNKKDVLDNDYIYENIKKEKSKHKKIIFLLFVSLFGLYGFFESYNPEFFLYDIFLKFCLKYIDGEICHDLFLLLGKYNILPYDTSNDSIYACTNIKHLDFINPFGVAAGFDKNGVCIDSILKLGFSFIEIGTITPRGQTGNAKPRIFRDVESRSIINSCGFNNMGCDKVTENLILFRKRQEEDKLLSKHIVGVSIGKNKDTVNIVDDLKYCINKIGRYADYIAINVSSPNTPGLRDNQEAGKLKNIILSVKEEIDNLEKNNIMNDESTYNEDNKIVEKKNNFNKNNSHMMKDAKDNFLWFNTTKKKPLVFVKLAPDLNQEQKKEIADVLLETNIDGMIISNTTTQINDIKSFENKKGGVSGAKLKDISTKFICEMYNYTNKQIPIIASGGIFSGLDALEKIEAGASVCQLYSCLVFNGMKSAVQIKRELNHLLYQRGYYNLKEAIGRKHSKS
# Chain of E3 ubiquitin-protein ligase XIAP (Homo sapiens) (P98170 whole entry, looked up, the tested form may be a part): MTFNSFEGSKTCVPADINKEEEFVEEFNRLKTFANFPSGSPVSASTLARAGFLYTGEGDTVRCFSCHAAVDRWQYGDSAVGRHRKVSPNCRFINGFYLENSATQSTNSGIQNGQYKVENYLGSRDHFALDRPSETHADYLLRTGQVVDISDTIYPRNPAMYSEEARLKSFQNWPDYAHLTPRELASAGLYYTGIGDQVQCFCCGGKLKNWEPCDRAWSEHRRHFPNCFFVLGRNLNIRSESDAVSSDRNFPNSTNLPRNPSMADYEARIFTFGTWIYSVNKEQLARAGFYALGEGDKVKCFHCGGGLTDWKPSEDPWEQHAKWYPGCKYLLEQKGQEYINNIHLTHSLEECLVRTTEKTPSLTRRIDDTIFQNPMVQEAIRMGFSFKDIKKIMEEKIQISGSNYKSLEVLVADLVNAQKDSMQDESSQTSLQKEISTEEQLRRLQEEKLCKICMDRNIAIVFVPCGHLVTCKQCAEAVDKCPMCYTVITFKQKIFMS
SMILES,z-score [1],z-score [2],z-score [3],composite z-score [4],z-score [5],z-score [6],z-score [7],z-score [8],composite z-score [9],composite z-score [10],composite z-score [11],z-score [12],z-score [13]
Cc1ccc(S(=O)(=O)N[C@H]2COC(=O)CC=C[C@H](C)COC(=O)N[C@@H](C)C(=O)CC=C[C@@H]2C)cc1,0.115,-0.949 (inactive),1.71 (inactive),0.32 (inactive),-0.698 (inactive),0.583 (inactive),0.286 (inactive),1.06,-0.0282,-0.478 (inactive),0.619,-1.23,-1.11 (inactive)
C[C@@H]1C=CCC(=O)OC[C@H]2O[C@@H](C=C[C@@H]2O)[C@H](C)C=CCC(=O)OC[C@H]2O[C@H]1C=C[C@@H]2O,-0.269,-2.13 (inactive),0.689 (inactive),-3.68 (inactive),-2.89 (inactive),0.552 (inactive),-1.41 (inactive),0.807,-0.039,0.424 (inactive),0.466,-2.25,-1.31 (inactive)
COc1cccc([C@@H]2[C@@H](C)CC[C@H]3C(=O)N4[C@H](c5cccc(OC)c5)[C@@H](C)CC[C@H]4C(=O)N23)c1,1.96,-2.76 (inactive),1.24 (inactive),-1.35 (inactive),-3.28 (inactive),0.697 (inactive),-1.17 (inactive),1.42,-0.0599,-0.142 (inactive),0.379,0.137,-1.96 (inactive)
CCC(=O)[C@]12O[C@@]3([C@@H]4C(=O)OCC[C@@H]41)N(CC)C(C)=C(C(=O)OC)[C@@H](c1ccccc1)N3C2=O,0.121,-2.81 (inactive),-0.01 (inactive),-0.191 (inactive),-0.805 (inactive),-0.772 (inactive),0.09 (inactive),0.74,0.0178,0.592 (inactive),-0.499,-1.06,-0.864 (inactive)
CO[C@H]1COC(=O)CC=C[C@H](C)[C@@H](OC)COC(=O)CC=C[C@@H]1C,1.4,-1.65 (inactive),1.18 (inactive),0.522 (inactive),-1.38 (inactive),1.2 (inactive),1.21 (inactive),0.749,-0.199,0.878 (inactive),0.695,0.648,-0.307 (inactive)
CO[C@H]1COC(=O)[C@H](C)NC(=O)CC=C[C@@H](C)[C@H](NS(=O)(=O)c2ccc(C)cc2)COC(=O)[C@@H](OCc2ccccc2)C=C[C@@H]1C,0.618,0.156 (inactive),1.03 (inactive),0.604 (inactive),1.25 (inactive),0.292 (inactive),0.104 (inactive),0.775,-0.0123,-0.253 (inactive),0.72,-0.569,-1.21 (inactive)
CO[C@@H]1COC(=O)[C@H](C)NC(=O)CC=C[C@@H](C)[C@H](OC)COC(=O)[C@H](C)NC(=O)CC=C[C@H]1C,0.542,-0.786 (inactive),0.102 (inactive),0.32 (inactive),-0.161 (inactive),0.884 (inactive),0.552 (inactive),-0.171,-0.142,-0.479 (inactive),0.132,0.363,0.229 (inactive)
CO[C@H]1COC(=O)[C@H](C)COC(=O)[C@H](Cc2ccccc2)NC(=O)CC=C[C@H]1C,0.492,-1.3 (inactive),0.62 (inactive),-0.393 (inactive),-0.954 (inactive),0.192 (inactive),0.144 (inactive),0.254,-0.267,-0.454 (inactive),0.613,0.724,0.57 (inactive)
CCN1C(C)=C(C(=O)OC)[C@@H](c2ccccc2)N2C(=O)[C@](O)(C(=O)OC)[C@@H](c3ccccc3)C(C(=O)c3ccccc3)=C12,2.22,-3.46 (inactive),1.06 (inactive),0.208 (inactive),-0.785 (inactive),1.55 (inactive),1.39 (inactive),1.57,-0.101,-0.176 (inactive),0.283,0.245,-4.23 (inactive)
C=CCc1cccc([C@@H]2[C@@H](C)CC[C@H]3C(=O)N4[C@H](c5cccc(CC=C)c5)[C@@H](C)CC[C@H]4C(=O)N23)c1,2.52,-1.2 (inactive),0.778 (inactive),-1.76 (inactive),1.1 (inactive),0.55 (inactive),-0.184 (inactive),-1.11,-0.187,0.718 (inactive),0.336,-0.729,-3.9 (inactive)
CO[C@H]1COC(=O)[C@@H](OCc2ccccc2)C=C[C@H](C)[C@@H](OC)COC(=O)[C@H](OCc2ccccc2)C=C[C@@H]1C,1.12,-2.2 (inactive),1.6 (inactive),-1.11 (inactive),-3.47 (inactive),0.422 (inactive),-0.97 (inactive),0.193,-0.148,-1.11 (inactive),-0.267,0.313,0.371 (inactive)
C[C@@H]1NC(=O)CC=C[C@@H](C)[C@@H]2C=C[C@H](O)[C@@H](COC(=O)[C@H](C)NC(=O)CC=C[C@@H](C)[C@@H]3C=C[C@H](O)[C@@H](COC1=O)O3)O2,-0.0969,-2.21 (inactive),0.668 (inactive),0.633 (inactive),-1.76 (inactive),0.953 (inactive),0.264 (inactive),0.526,-0.135,-0.217 (inactive),0.221,-1.47,0.881 (inactive)
CCN1C(C)=C(C(=O)OC)[C@@H](c2ccccc2)N2C(=O)[C@](O)(C(=O)OC)[C@@H](c3ccccc3)C(C(C)=O)=C12,-0.267,-2.6 (inactive),1.43 (inactive),-5.15 (inactive),-1.84 (inactive),-0.891 (inactive),-2 (inactive),0.554,-0.0167,-0.192 (inactive),-1.35,-1.56,-1.27 (inactive)
CO[C@H]1COC(=O)[C@@H](C)NC(=O)CC=C[C@@H](C)[C@H](OC)COC(=O)CC=C[C@@H]1C,1.16,-2.42 (inactive),0.563 (inactive),-0.336 (inactive),-2.65 (inactive),1.03 (inactive),0.505 (inactive),0.477,-0.271,0.649 (inactive),0.517,-0.243,0.334 (inactive)
COC(=O)C1=C(C)N(Cc2ccccc2)c2c(C(=O)OC)c(C(=O)OC)c(C(=O)OC)c(=O)n2[C@@H]1c1ccccc1,1.23,-1.71 (inactive),-0.364 (inactive),0.295 (inactive),-1.05 (inactive),-0.0311 (inactive),0.0198 (inactive),0.512,-0.0841,0.17 (inactive),-0.0775,0.149,-2.2 (inactive)
COc1cccc([C@@H]2[C@@H](C)CC[C@H]3C(=O)N(C)[C@@H](C(C)C)C(=O)N23)c1,0.989,-1.32 (inactive),0.708 (inactive),0.295 (inactive),0.192 (inactive),0.847 (inactive),0.836 (inactive),1.67,0.258,-0.297 (inactive),0.247,0.451,-0.0898 (inactive)
CO[C@H]1COC(=O)[C@H](CCSC)NC(=O)CC=C[C@@H](C)COC(=O)[C@@H](OCc2ccccc2)C=C[C@@H]1C,0.732,0.0539 (inactive),1.06 (inactive),0.292 (inactive),0.449 (inactive),0.607 (inactive),0.26 (inactive),0.658,-0.12,0.786 (inactive),0.581,-0.115,0.26 (inactive)
CCN1C(C)=C(C(=O)OC)[C@@H](c2ccccc2)N2C(=O)[C@@]3(C(=O)OC)O[C@@]12[C@@H]1C(=O)N(c2ccccc2)C(=O)[C@@H]13,0.392,-1.07 (inactive),0.839 (inactive),0.295 (inactive),-0.85 (inactive),-0.631 (inactive),-0.21 (inactive),1.21,-0.18,0.357 (inactive),0.9,-0.425,-0.559 (inactive)
COc1cccc([C@H]2N[C@H](C(=O)O)CC[C@@H]2C)c1,-0.104,-1.03 (inactive),0.975 (inactive),-2.33 (inactive),-0.393 (inactive),-0.914 (inactive),-0.83 (inactive),0.761,0.169,0.253 (inactive),-0.567,-1.4,3.05 (inactive)
CO[C@H]1COC(=O)[C@H](Cc2ccccc2)NC(=O)CC=C[C@@H](C)[C@H](OC)COC(=O)CC=C[C@@H]1C,0.471,-1.43 (inactive),0.0446 (inactive),0.0048 (inactive),-1.06 (inactive),0.373 (inactive),0.53 (inactive),0.562,0.0525,-0.707 (inactive),0.0418,0.0348,1.05 (inactive)
